# Results taken from the supplement of paper PMC8728848.
# This is one part of a sample in which the strongest signals are shown more often than they occur.
# B1: AFCNVH (Aspergillus fumigatus) (protein)
# chain: MSLRGFHTTCDTIVLKDKHILSSRCKRPDGTYSFSEIDLNDCLGNNNGKFVWGGESFVDSASQVNLALEGGEGRPMLHAQLNDWHGSVQSASVNLGECIQNEAGGLEYMHC
# How the values were obtained:
# Assay in all cases: glycan array binding signal (z-score within array); higher = stronger binding
# Conditions in all cases: glycan notation: IUPAC condensed, linker removed
# [1] = target: Fuc(a1-2)Gal(b1-4)Fuc(a1-3)]GlcNAc(b1-2)Man(a1-3)[Fuc(a1-2)Gal(b1-4)[Fuc(a1-3)]GlcNAc(b1-2)Man(a1-6)]Man(b1-4)GlcNAc(b1-4)GlcNAc
# In short: (§1)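 The Consortium for Functional Glycomics database supplied 3228 glycan arrays, of which those lacking an available protein sequence were dropped. The binding signal, a within-array Z-score, was averaged across arrays of the same protein sequence and across linkers. Negative scores can be read as non-binding.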
# [2] = target: Fuc(a1-2)Gal(b1-4)GlcNAc(b1-2)Man(a1-3)[Fuc(a1-2)Gal(b1-4)GlcNAc(b1-2)Man(a1-6)]Man(b1-4)GlcNAc(b1-4)[Fuc(a1-6)]GlcNAc
# In short: as §1
# [3] = target: Fuc(a1-2)Gal(b1-4)GlcNAc(b1-2)[Fuc(a1-2)Gal(b1-4)GlcNAc(b1-4)]Man(a1-3)[Fuc(a1-2)Gal(b1-4)GlcNAc(b1-2)Man(a1-6)]Man(b1-4)GlcNAc(b1-4)GlcNAc
# In short: as §1
# [4] = target: Fuc(a1-2)[Gal(a1-3)]Gal(b1-3)GlcNAc(b1-2)Man(a1-3)[Fuc(a1-2)[Gal(a1-3)]Gal(b1-3)GlcNAc(b1-2)Man(a1-6)]Man(b1-4)GlcNAc(b1-4)[Fuc(a1-6)]GlcNAc
# In short: as §1
# [5] = target: Fuc(a1-2)[Gal(a1-4)]Gal(b1-4)GlcNAc
# In short: as §1
# [6] = target: Fuc(a1-3)[Gal(b1-4)]Glc6S
# In short: as §1
# [7] = target: Fuc(a1-3)[Gal(b1-4)]GlcNAc6S
# In short: as §1
# [8] = target: Fuc(a1-3)[GalNAc(b1-4)]GlcNAc6S
# In short: as §1
# Gal(a1-3)Gal(b1-3)GlcNAc = target: Gal(a1-3)Gal(b1-3)GlcNAc
# In short: as §1
# Gal(a1-3)GalNAc = target: Gal(a1-3)GalNAc
# In short: as §1
# [9] = target: Gal(b1-3)GalNAc(b1-3)Gal(a1-4)Gal(b1-4)Glc
# In short: as §1
# [10] = target: Gal(b1-3)GlcNAc(b1-6)Gal(b1-4)GlcNAc
# In short: as §1
# [11] = target: Gal(b1-3)[Neu5Ac(a2-6)]GalNAc
# In short: as §1
# [12] = target: Gal(b1-4)GlcNAc(b1-2)[Gal(b1-4)GlcNAc(b1-6)]Man(a1-6)[Gal(b1-4)GlcNAc(b1-2)Man(a1-3)]Man(b1-4)GlcNAc(b1-4)[Fuc(a1-6)]GlcNAc
# In short: as §1
# [13] = target: Gal(b1-4)GlcNAc(b1-3)Gal(b1-4)GlcNAc(b1-3)[Gal(b1-4)GlcNAc(b1-3)Gal(b1-4)GlcNAc(b1-6)]GalNAc
# In short: as §1
# [14] = target: Gal(b1-4)GlcNAc(b1-3)[GlcNAc(b1-6)]Gal(b1-4)GlcNAc
# In short: as §1
# [15] = target: GalNAc(a1-3)GalNAc(b1-3)Gal(a1-4)Gal(b1-4)Glc
# In short: as §1
# [16] = target: GalNAc(b1-3)Gal(a1-6)Gal(b1-4)Glc
# In short: as §1
# [17] = target: GalNAc(b1-4)GlcNAc(b1-2)Man
# In short: as §1
# [18] = target: GalNAc(b1-4)GlcNAc(b1-2)Man(a1-3)[GalNAc(b1-4)GlcNAc(b1-2)Man(a1-6)]Man(b1-4)GlcNAc(b1-4)GlcNAc
# In short: as §1
# GalNAc3S(b1-4)GlcNAc = target: GalNAc3S(b1-4)GlcNAc
# In short: as §1
# [19] = target: GlcNAc(a1-3)Gal(b1-4)GlcNAc
# In short: as §1
# [20] = target: GlcNAc(a1-4)Gal(b1-4)GlcNAc(b1-3)Gal(b1-4)Glc
# In short: as §1
# [21] = target: GlcNAc(b1-2)Man(a1-3)[GlcNAc(b1-2)Man(a1-6)]Man(b1-4)GlcNAc(b1-4)GlcNAc
# In short: as §1
# [22] = target: GlcNAc(b1-2)Man(a1-3)[GlcNAc(b1-4)][GlcNAc(b1-2)Man(a1-6)]Man(b1-4)GlcNAc(b1-4)GlcNAc
# In short: as §1
# [23] = target: GlcNAc(b1-2)[GlcNAc(b1-6)]Man(a1-6)[GlcNAc(b1-2)Man(a1-3)]Man(b1-4)GlcNAc(b1-4)GlcNAc
# In short: as §1
# GlcNAc(b1-3)Gal(b1-4)Glc = target: GlcNAc(b1-3)Gal(b1-4)Glc
# In short: as §1
# [24] = target: GlcNAc(b1-3)Gal(b1-4)GlcNAc(b1-3)Gal(b1-4)GlcNAc(b1-2)[GlcNAc(b1-3)Gal(b1-4)GlcNAc(b1-3)Gal(b1-4)GlcNAc(b1-6)]Man(a1-6)[GlcNAc(b1-3)Gal(b1-4)GlcNAc(b1-3)Gal(b1-4)GlcNAc(b1-2)Man(a1-3)]Man(b1-4)GlcNAc(b1-4)[Fuc(a1-6)]GlcNAc
# In short: as §1
# [25] = target: GlcNAc(b1-3)Gal(b1-4)GlcNAc(b1-3)Gal(b1-4)GlcNAc(b1-3)Gal(b1-4)GlcNAc(b1-2)Man(a1-3)[GlcNAc(b1-3)Gal(b1-4)GlcNAc(b1-3)Gal(b1-4)GlcNAc(b1-3)Gal(b1-4)GlcNAc(b1-2)Man(a1-6)]Man(b1-4)GlcNAc(b1-4)GlcNAc
# In short: as §1
# [26] = target: GlcNAc(b1-3)Gal(b1-4)GlcNAc(b1-3)Gal(b1-4)GlcNAc(b1-3)Gal(b1-4)GlcNAc(b1-2)[GlcNAc(b1-3)Gal(b1-4)GlcNAc(b1-3)Gal(b1-4)GlcNAc(b1-3)Gal(b1-4)GlcNAc(b1-6)]Man(a1-6)[GlcNAc(b1-3)Gal(b1-4)GlcNAc(b1-3)Gal(b1-4)GlcNAc(b1-3)Gal(b1-4)GlcNAc(b1-2)Man(a1-3)]Man(b1-4)GlcNAc(b1-4)[Fuc(a1-6)]GlcNAc
# In short: as §1
# [27] = target: GlcNAc(b1-3)Gal(b1-4)GlcNAc(b1-3)Gal(b1-4)GlcNAc(b1-3)Gal(b1-4)GlcNAc(b1-3)Gal(b1-4)GlcNAc(b1-2)Man(a1-3)[GlcNAc(b1-3)Gal(b1-4)GlcNAc(b1-3)Gal(b1-4)GlcNAc(b1-3)Gal(b1-4)GlcNAc(b1-3)Gal(b1-4)GlcNAc(b1-2)Man(a1-6)]Man(b1-4)GlcNAc(b1-4)[Fuc(a1-6)]GlcNAc
# In short: as §1
# [28] = target: GlcNAc(b1-3)Gal(b1-4)GlcNAc(b1-3)Gal(b1-4)GlcNAc(b1-3)Gal(b1-4)GlcNAc(b1-3)Gal(b1-4)GlcNAc(b1-2)[GlcNAc(b1-3)Gal(b1-4)GlcNAc(b1-3)Gal(b1-4)GlcNAc(b1-3)Gal(b1-4)GlcNAc(b1-3)Gal(b1-4)GlcNAc(b1-6)]Man(a1-6)[GlcNAc(b1-3)Gal(b1-4)GlcNAc(b1-3)Gal(b1-4)GlcNAc(b1-3)Gal(b1-4)GlcNAc(b1-3)Gal(b1-4)GlcNAc(b1-2)Man(a1-3)]Man(b1-4)GlcNAc(b1-4)[Fuc(a1-6)]GlcNAc
# In short: as §1
# [29] = target: GlcNAc(b1-3)[GlcNAc(b1-4)][GlcNAc(b1-6)]GlcNAc
# In short: as §1
# [30] = target: GlcNAc(b1-4)GlcNAc(b1-4)GlcNAc(b1-4)GlcNAc(b1-4)GlcNAc
# In short: as §1
# GlcNAc(b1-6)GalNAc = target: GlcNAc(b1-6)GalNAc
# In short: as §1
# [31] = target: Kdn(a2-3)Gal(b1-4)[Fuc(a1-3)]GlcNAc
# In short: as §1
# [32] = target: Man(a1-2)Man(a1-3)[Man(a1-2)Man(a1-6)]Man(a1-6)[Man(a1-2)Man(a1-2)Man(a1-3)]Man(b1-4)GlcNAc(b1-4)GlcNAc
# In short: as §1
# Man(b1-4)GlcNAc = target: Man(b1-4)GlcNAc
# In short: as §1
# [33] = target: Neu5Ac(a2-3)Gal(b1-3)GlcNAc(b1-2)[Neu5Ac(a2-3)Gal(b1-3)GlcNAc(b1-4)]Man(a1-6)[Neu5Ac(a2-3)Gal(b1-3)GlcNAc(b1-2)Man(a1-3)]Man(b1-4)GlcNAc(b1-4)GlcNAc
# In short: as §1
# [34] = target: Neu5Ac(a2-3)Gal(b1-3)GlcNAc(b1-3)GalNAc
# In short: as §1
# [35] = target: Neu5Ac(a2-3)Gal(b1-3)GlcNAc6S
# In short: as §1
# [36] = target: Neu5Ac(a2-3)Gal(b1-3)[Fuc(a1-4)]GlcNAc(b1-3)Gal(b1-4)[Fuc(a1-3)]GlcNAc
# In short: as §1
# [37] = target: Neu5Ac(a2-3)Gal(b1-3)[Neu5Ac(a2-6)]GlcNAc(b1-3)[Fuc(a1-3)[Gal(b1-4)]GlcNAc(b1-6)]Gal(b1-4)Glc
# In short: as §1
# [38] = target: Neu5Ac(a2-3)Gal(b1-3)]Neu5Ac(a2-3)Gal(b1-4)]GlcNAc
# In short: as §1
# [39] = target: Neu5Ac(a2-3)Gal(b1-4)GlcNAc(b1-2)[Neu5Ac(a2-3)Gal(b1-4)GlcNAc(b1-4)]Man(a1-3)[GlcNAc(b1-4)][Neu5Ac(a2-3)Gal(b1-4)GlcNAc(b1-2)[Neu5Ac(a2-3)Gal(b1-4)GlcNAc(b1-6)]Man(a1-6)]Man(b1-4)GlcNAc(b1-4)GlcNAc
# In short: as §1
# [40] = target: Neu5Ac(a2-3)Gal(b1-4)GlcNAc(b1-3)Gal(b1-4)[Fuc(a1-3)]GlcNAc
# In short: as §1
# [41] = target: Neu5Ac(a2-3)Gal(b1-4)GlcNAc(b1-3)GalNAc
# In short: as §1
# [42] = target: Neu5Ac(a2-3)GalNAc(b1-4)GlcNAc
# In short: as §1
# [43] = target: Neu5Ac(a2-8)Neu5Ac(a2-3)Gal(b1-3)GalNAc(b1-4)[Neu5Ac(a2-3)]Gal(b1-4)Glc
# In short: as §1
# [44] = target: Neu5Ac(a2-8)Neu5Gc(a2-3)Gal(b1-4)GlcNAc
# In short: as §1
# Neu5Gc(a2-3)Gal(b1-4)Glc = target: Neu5Gc(a2-3)Gal(b1-4)Glc
# In short: as §1
binder,measurement,setting,value
B1,glycan array binding signal (z-score),[1],-0.233
same,glycan array binding signal (z-score),[2],-0.175
same,glycan array binding signal (z-score),[3],-0.277
same,glycan array binding signal (z-score),[4],-0.326
same,glycan array binding signal (z-score),[5],0.231
same,glycan array binding signal (z-score),[6],-0.331
same,glycan array binding signal (z-score),[7],-0.372
same,glycan array binding signal (z-score),[8],0.612
same,glycan array binding signal (z-score),Gal(a1-3)Gal(b1-3)GlcNAc,-0.453
same,glycan array binding signal (z-score),Gal(a1-3)GalNAc,-0.37
same,glycan array binding signal (z-score),[9],-0.212
same,glycan array binding signal (z-score),[10],-0.391
same,glycan array binding signal (z-score),[11],-0.504
same,glycan array binding signal (z-score),[12],-0.378
same,glycan array binding signal (z-score),[13],-0.168
same,glycan array binding signal (z-score),[14],4.53
same,glycan array binding signal (z-score),[15],-0.347
same,glycan array binding signal (z-score),[16],-0.462
same,glycan array binding signal (z-score),[17],4.18
same,glycan array binding signal (z-score),[18],4.08
same,glycan array binding signal (z-score),GalNAc3S(b1-4)GlcNAc,1.43
same,glycan array binding signal (z-score),[19],4.61
same,glycan array binding signal (z-score),[20],3.99
same,glycan array binding signal (z-score),[21],-0.164
same,glycan array binding signal (z-score),[22],4.58
same,glycan array binding signal (z-score),[23],-0.203
same,glycan array binding signal (z-score),GlcNAc(b1-3)Gal(b1-4)Glc,-0.196
same,glycan array binding signal (z-score),[24],3.73
same,glycan array binding signal (z-score),[25],4.24
same,glycan array binding signal (z-score),[26],3.78
same,glycan array binding signal (z-score),[27],1.62
same,glycan array binding signal (z-score),[28],4.73
same,glycan array binding signal (z-score),[29],-0.338
same,glycan array binding signal (z-score),[30],3.83
same,glycan array binding signal (z-score),GlcNAc(b1-6)GalNAc,1.1
same,glycan array binding signal (z-score),[31],-0.455
same,glycan array binding signal (z-score),[32],-0.336
same,glycan array binding signal (z-score),Man(b1-4)GlcNAc,-0.3
same,glycan array binding signal (z-score),[33],-0.439
same,glycan array binding signal (z-score),[34],-0.385
same,glycan array binding signal (z-score),[35],-0.204
same,glycan array binding signal (z-score),[36],-0.305
same,glycan array binding signal (z-score),[37],-0.416
same,glycan array binding signal (z-score),[38],-0.242
same,glycan array binding signal (z-score),[39],-0.351
same,glycan array binding signal (z-score),[40],-0.398
same,glycan array binding signal (z-score),[41],-0.339
same,glycan array binding signal (z-score),[42],-0.24
same,glycan array binding signal (z-score),[43],-0.287
same,glycan array binding signal (z-score),[44],-0.48
same,glycan array binding signal (z-score),Neu5Gc(a2-3)Gal(b1-4)Glc,-0.447
